# An excerpt weighted towards active compounds, which were near 21% of everything screened.
# TDP1 cell noCPT: qHTS for Inhibitors of human tyrosyl-DNA phosphodiesterase 1 (TDP1): qHTS in cells in absence of CPT | Potency, µM (series often up to 46.2 µM), without a hit: at the top dose activity change, negative = growth inhibition, usual class: inhibitors | hit rate 15% among 420,000 | DT40 Tdp1-/- hTDP1 cells, no CPT, ATP luminescence, 48 h; note: potency is the fitted concentration of half-maximal effect; nearly all actives have a fitted effect of over 55% in size
#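 Chicken DT40 Tdp1-/- cells stably complemented with human TDP1 were seeded at 400 cells/well with DMSO in place of 20 nM camptothecin. After compound pinning, cells grew at least 48 hr at 37 °C; viability read by CellTiter-Glo luminescence.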
# IL-1B inflam inh: inflammasome signaling inhibition, IL-1 beta readout | THP-1 LPS/ATP IL-1B secretion, AlphaLISA, 16 h; stronger effect = lower value | activity change, % at 57.5 µM | hit rate 4.7% among 360,000 | AID 743279; in the data active = activity change below about -50%; inconclusive = mostly about -30% to -49%
#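 THP-1 cells pretreated 1 hr with compounds (up to 57.5 uM final), then stimulated with LPS (250 ng/mL final) plus ATP (1.25 mM final); secreted IL-1B measured by AlphaLISA after 16 hr, decreased signal indicating inhibition.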
# TDP1 cell CPT: growth inhibition of DT40 Tdp1-/-;hTDP1 cells with camptothecin (screen for TDP1 inhibitors); AID 686979; hit rate 12% among 420,000; Potency, µM (doses to about 46.2 µM), for the others: at the highest dose activity change, negative = growth inhibition, hits mostly inhibitors; chicken DT40 Tdp1-/-;hTDP1 cells + 20 nM CPT, ATP luminescence, 48 h; note: potency is the fitted concentration of half-maximal effect; nearly all actives have a fitted effect of over 55% in size
#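 Cell growth measured by CellTiter-Glo luminescence after a minimum 48 h, 37 C compound exposure with 20 nM CPT in Tdp1-knockout DT40 cells stably expressing hTDP1, seeded 400/well; qHTS titration format.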
# VP16 counter: counter-screen for ROR gamma inhibitors: Gal4-VP16 reporter. Drosophila S2 Gal4-VP16 UAS-luciferase, luminescence, 20 h. Potency, µM (titrated, usually from 53.6 µM), for inactives: at the top dose activity, negative = inhibition, actives largely listed as inhibitors. hit rate 3.5% among 310,000. AID 2546;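 note: Gal4-VP16 expression switched on by copper sulfate through the metallothionein promoter; potency is the fitted concentration of half-maximal effect; nearly all actives have a fitted effect of over 50% in size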
# RORg inh: blocks mouse ROR gamma transcriptional activity. P51450. hit rate 5.4% among 310,000. Drosophila S2 Gal4-RORgamma UAS-luciferase reporter, 20 h. Potency, µM (doses to about 53.6 µM), without a hit: top-dose activity change, negative = inhibition, hits mostly inhibitors; note: potency is the fitted concentration of half-maximal effect; nearly all actives have a fitted effect of over 60% in size
# Target sequence (P51450 whole entry, looked up, the tested form may be a part): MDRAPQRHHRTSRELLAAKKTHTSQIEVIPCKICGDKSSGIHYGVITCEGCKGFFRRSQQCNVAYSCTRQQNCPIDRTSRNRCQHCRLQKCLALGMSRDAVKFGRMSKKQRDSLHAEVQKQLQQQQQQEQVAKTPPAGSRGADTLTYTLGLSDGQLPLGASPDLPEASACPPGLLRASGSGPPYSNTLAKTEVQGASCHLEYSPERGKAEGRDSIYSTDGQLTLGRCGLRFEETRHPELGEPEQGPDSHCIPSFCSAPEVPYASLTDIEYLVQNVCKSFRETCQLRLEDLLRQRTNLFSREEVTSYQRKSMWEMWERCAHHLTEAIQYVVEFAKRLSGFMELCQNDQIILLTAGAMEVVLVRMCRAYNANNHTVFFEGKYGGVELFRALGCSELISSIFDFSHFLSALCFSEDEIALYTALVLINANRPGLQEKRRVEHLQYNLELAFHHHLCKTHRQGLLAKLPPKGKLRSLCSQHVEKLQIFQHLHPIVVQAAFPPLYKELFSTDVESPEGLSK
#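 ROR gamma transcriptional activity was tracked as Gal4-UAS luciferase output in stably transfected Drosophila Schneider cells, with compound added 1 hr before 700 uM copper sulfate induction and a 20 hr ambient-temperature incubation.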
# ELG1 DNA repair: inhibitors of ELG1-dependent DNA repair in HEK293T cells. AID 504467. HEK293T ELG1-luciferase reporter, luminescence, 16 h; DNA damage induced by 5-fluorouridine. hit rate 2.3% among 330,000. Potency, µM (series often up to 46.1 µM), without a hit: top-dose activity change, negative = inhibition, most hits filed as inhibitors; note: potency is the fitted concentration of half-maximal effect; nearly all actives have a fitted effect of over 55% in size
#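 Quantitative HTS, concentration-response format. 2,000 cells/well co-treated with 5-fluorouridine and compound, 16 hr in 5% CO2 at 37 °C; ONE-Glo luminescence read after 30 min.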
# Starred values were filed as active, the others as inactive; ? = inconclusive; . = not tested or not shown; [ ] = remark or other dose. Unless noted, calls come from the whole dose curve; as a rule, active = well fitted curve in the direction sought with a large enough effect; inconclusive = small, poorly fitted or top-dose-only effect, or another doubt; inactive = no such curve, though single readings can be large; an effect the other way counts as inactive or inconclusive. % is set by controls: 0 for no effect and ±100 for the full control effect.
SMILES,TDP1 cell noCPT,IL-1B inflam inh,TDP1 cell CPT,VP16 counter,RORg inh,ELG1 DNA repair
Cc1ccc2oc(C(=O)Nc3nc(-c4ccc(F)cc4)ns3)c(C)c2c1,-19%,.,-7%,.,.,.
Cc1cc(-c2csc(N)n2)c(C)n1Cc1ccco1,1%,12,-1%,-2%,-7%,7%
Cc1cc(C(=O)N2CCN(c3ncccn3)CC2)c(C)o1,23µM*,-11,13µM*,-1%[0.365 µM],22µM*,15%
CC1=C(C(=O)OCC(Br)(Br)Br)C(c2cccc([N+](=O)[O-])c2)NC(=O)N1CCCC(=O)O (stereo not drawn),-8%,29,-15%,.,.,.
COc1ccc(NC(=O)c2nnn(Cc3nc(-c4cc(OC)c(OC)c(OC)c4)oc3C)c2C)cc1,8%,.,12%,.,.,.
O=C(Cc1csc(-c2ccc(Cl)cc2)n1)Nc1cccc(S(=O)(=O)NC2=NCCC2)c1,-14%,-52*,-7%,.,.,?
Cc1c(C(=O)OCC(=O)N(C)c2ccccc2)cccc1[N+](=O)[O-],-25%,2,2%,1%,26%,6%
CN(C)c1ccc(N=Cc2ccco2)cc1,5.2µM*,1,8.2µM*,?,?,?
Cc1ccc(CSc2nc3ccncc3n2CC(=O)Nc2cc(C)cc(C)c2)cc1,?,27,?,?,?,?
COc1ccc(C)cc1NCc1nnc2n1CCCCC2,9%,.,-21%,.,.,.
CCOC(=O)c1c(Nc2ccc(OCC)cc2)nnc(-c2ccccc2)c1-c1ccccc1,21µM*,.,15µM*,.,.,.
COc1ccc(CNC(=O)c2ccc(NC(=O)N3CCSc4ncccc43)cc2)cc1OC,-2%,.,-11%,.,.,.
CCOc1ccc2nc(NC(=O)CS(=O)(=O)c3ccccc3)sc2c1,?,0,-9%,.,-14%[0.365 µM],-30%
COc1ccccc1C(=O)Nc1ccc(OCC(=O)N2CC(C)OC(C)C2)cc1 (stereo not drawn),-4%,0,2%,.,.,?
CCC(=O)N(c1nnc(SCC(=O)Nc2sccc2C(N)=O)s1)C1CC1,?,10,?,.,.,.
COc1ccc(N(C(=O)c2ccc(Br)o2)C2C=CS(=O)(=O)C2)c(OC)c1 (stereo not drawn),18µM*,9,?,5%,2%,?
Cc1cccc(-n2cnc3cc(C(=O)NCC4CCCO4)ccc32)c1 (stereo not drawn),7.3µM*,?,9.2µM*,.,.,.
O=C1C2CCCN2C(c2ccc(F)cc2)N1c1ccc(Cl)cc1 (stereo not drawn),-16%,-15,6%,0%,19%,23%
CCNC(=S)N1CCN(Cc2ccccc2)CC1,23%,-10,-18%,2%,-8%,-1%
CCNC(=O)C1(C)CCN(C(=O)c2ccc(C(F)(F)F)cc2)C1 (stereo not drawn),-1%,25,-10%,.,.,.
O=C(NCc1ccc2c(c1)OCO2)OCc1ccccc1,-19%,?,-5%,.,.,.
CCOC(=O)C1=C(C)NC2=C(C(=O)CCC2)C1c1cn(Cc2ccc(Cl)cc2Cl)nc1-c1ccccc1 (stereo not drawn),21µM*,?,16µM*,-13%,20%,-10%
O=C(CC(=O)NC1CCCCC1)N/N=C/c1ccccc1[N+](=O)[O-],1%,1,-15%,6%,39%,?
CCOc1ncccc1C(=O)OCC(=O)NCc1cccs1,-13%,8,-12%,.,.,-18%
O=C(Nc1scc(-c2ccccc2)c1C(=O)O)c1ccccc1Cl,-1%,-21,5%,-9%,1%,0%
SMILES,TDP1 cell noCPT,IL-1B inflam inh,TDP1 cell CPT,VP16 counter,RORg inh,ELG1 DNA repair
CCCN1C(=O)c2[nH]nc(-c3cccc(OC)c3)c2C1c1ccccn1 (stereo not drawn),21µM*,.,?,.,.,.
COc1ccccc1-c1nnc(SCC(=O)Nc2ccccc2F)o1,21µM*,.,21µM*,.,.,.
Cc1ccc(NC(=O)c2ccc([N+](=O)[O-])o2)cc1S(=O)(=O)N1CCOCC1,4.6µM*,-94*,5.2µM*,-21%,-15%,?
Cc1ccc(-c2nnc(SCC(=O)NCCN3C(=O)CSC3=O)n2C)cc1,1%,6,8%,.,.,?
Cc1snnc1C(=O)NC(=S)Nc1ccccc1,13µM*,14,-29%,5.6µM*,4.5µM*,0%
CC1=C(C(=O)OCC(C)C)C(c2cc3c(cc2Br)OCO3)NC(=O)N1C (stereo not drawn),?,-7,18µM*,.,30%[0.365 µM],-1%
COc1ccc2c(c1)CCc1c(C(=O)Nc3ccc(F)c(Cl)c3)noc1-2,-12%,.,-17%,.,.,.
COc1ccc(CCNC(=O)C2CCCN(c3nc4ccccc4s3)C2)cc1OC (stereo not drawn),?,-20,?,-12%,12%,18µM*
Cc1ccccc1NC(=O)CN1CCN(C)CC1,-9%,6,6%,-3%,-16%,7%
Cc1ccc(CS(=O)Cc2ccc(C(=O)NCc3ccccc3Br)o2)cc1 (stereo not drawn),-28%,?,?,0%,22%,-26%
O=C(NCCNc1ccnc2cc(Cl)ccc12)c1ccccc1F,4.1µM*,-14,6.5µM*,11µM*,?,-8%

# High-throughput results deposited in PubChem by National Center for Advancing Translational Sciences (NCATS).
